Screening results from PubChem BioAssay.
Most compounds without a hit are left out; they make up all but 9% or so of the library.
ALDH1A1 inh – qHTS Assay for Inhibitors of Aldehyde Dehydrogenase 1 (ALDH1A1); Aldehyde dehydrogenase 1A1 (Homo sapiens), P00352; Potency, µM (top dose mostly 75.3 µM), inactives show at the top dose activity, negative = inhibition, usual class: inhibitors; AID 1030, 2008; Purified ALDH1A1, NADH fluorescence, propionaldehyde substrate; 220,000 tested, 7.3% active; active = well fitted inhibition curve with a large enough effect, not every such curve was filed as active; inconclusive = small, poorly fitted or top-dose-only effect, or another doubt; inactive = no such curve, though single readings can be large or run the other way;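 also: plate controls were no enzyme wells and a reference inhibitor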
Lamin A splicing – qHTS Assay for Modulators of Lamin A Splicing. HeLa LMNA splicing GFP/RFP minigene ratio, 48 h. Potency, µM (titrated, usually from 46.1 µM), inactives show at the highest dose ratio change, negative = inhibition, most hits filed as inhibitors. AID 1487, 2009. 200,000 tested, 0.01% active; active = well fitted inhibition curve with a large enough effect in the signal ratio, with a control signal flat, not every such curve was filed as active; inconclusive = small, poorly fitted or top-dose-only effect, or effect the other way, or a change in a side signal; the % refers to the signal ratio
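Read-out is the ratio of GFP to DsRed2 object intensity, acquired by 488 nm laser-scanning cytometry on HeLa lamin A-EGFP minigene reporter cells. Compound incubation 48 hrs at 37 °C in Opti-MEM with 2% FBS; DMSO 0.5% final.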
HPGD inh – qHTS Assay for Inhibitors of HPGD (15-Hydroxyprostaglandin Dehydrogenase); Potency, µM, for inactives: top-dose activity change, negative = inhibition, actives largely listed as inhibitors; AID 894, 2007; 150,000 tested, 4.3% active; purified HPGD, NADH fluorescence kinetic, PGE2 substrate; 15-hydroxyprostaglandin dehydrogenase [NAD(+)] (Homo sapiens), P15428; active = well fitted inhibition curve with a large enough effect, not every such curve was filed as active; inconclusive = small, poorly fitted or top-dose-only effect, or another doubt; inactive = no such curve, though single readings can be large or run the other way
Target sequence (P15428 whole entry, looked up): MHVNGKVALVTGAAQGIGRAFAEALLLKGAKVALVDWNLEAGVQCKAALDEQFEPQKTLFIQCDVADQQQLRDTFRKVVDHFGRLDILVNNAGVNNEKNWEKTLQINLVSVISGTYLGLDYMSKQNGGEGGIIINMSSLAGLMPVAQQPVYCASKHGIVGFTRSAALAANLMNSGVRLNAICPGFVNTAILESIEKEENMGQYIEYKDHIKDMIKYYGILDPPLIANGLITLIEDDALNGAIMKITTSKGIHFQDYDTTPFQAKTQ
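NADH formation kinetics: reaction with 30 uM PGE2 and 1 mM NAD+ (final), 20 nM enzyme, Tris-HCl pH 8 with Tween 20, after 15 min compound preincubation at room temperature. Fluorescence change, last versus first of five reads.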
KinaseGlo FLuc – Counterscreen for Luciferase (Kinase-Glo TM) Inhibition. Luciferin 4-monooxygenase (Photuris pensylvanica), Q27757. Kinase-Glo luciferase, ATP luminescence, 8 min. Potency, µM (doses to about 38.3 µM), for inactives: top-dose activity change, negative = inhibition, usual class: inhibitors. 200,000 tested, 0.28% active. AID 1379, 2008; also: nearly all actives have a fitted effect of over 60% in size
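Kinase-Glo luciferase light output from ATP and luciferin was measured with 10 uM ATP, within the enzyme's linear range. Buffer: 50 mM imidazole pH 7.2, 50 mM KCl, 7 mM MgCl2, 0.01% Tween 20, 0.05% BSA; luminescence read after 8 min at ambient temperature.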
IMPase Li inh – qHTS Assay for Identifying the Cell-Membrane Permeable IMPase Inhibitors: Potentiation with Lithium; CHO-M1 cells, IP1 TR-FRET (IP-One), carbachol + lithium; Potency, µM (top dose mostly 59.4 µM), for inactives: at the highest dose activity, negative = IMPase inhibition, hits mostly inhibitors; 210,000 tested, 0.35% active;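 also: IP1 builds up when IMPase is blocked and the TR-FRET signal falls; plate controls were basal vehicle for no effect and high inhibitor control for full effect; nearly all actives have a fitted effect of over 50% in size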
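Test compounds were applied to CHO-M1 cells previously cultured for 16–30 h at 2000 per well. A small lithium amount accompanied them; after 30 min at 37C, IP1 was quantified by TR-FRET.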
* marks the source's active call; other numbers are inactive results; ? = inconclusive; / = no result shown; [ ] = remark or other dose. Unless noted, calls follow the shape of the dose curve; as a rule, active = well fitted curve in the direction sought with a large enough effect; inconclusive = small, poorly fitted or top-dose-only effect, or another doubt; inactive = no such curve, though single readings can be large; an effect the other way counts as inactive or inconclusive. Unless noted, % is scaled to controls: 0 for no effect and ±100 for the full control effect; potency is read from the fitted curve at half-maximal effect.

SMILES | ALDH1A1 inh | Lamin A splicing | HPGD inh | KinaseGlo FLuc | IMPase Li inh
COc1ccc(Oc2ncc3nc(C)c(=O)n(Cc4cccs4)c3n2)cc1 | -9.4% | / | -9.3% | -0.4% | 12.3%
O=C(CSc1ccc2ccccc2n1)NCc1ccc2c(c1)OCO2 | 17.8µM* | 2.6%[46 µM] | / | -1.5% | -5.4%
Cc1ccc(C(=O)CSc2nnnn2C(C)C)c(C)c1 | 28.2µM* | -4.9% | -17.5% | 0.7% | 16.2%
CCN(CC)C(=O)c1sc(NC(=O)c2cccc([N+](=O)[O-])c2)c(C#N)c1C | -11.0% | -10.6% | 7.08µM* | 0.3% | 1.2%
COc1ccc(C(=O)Nc2ccccc2C(=O)O)cc1Cl | ? | -14.3% | -16.0% | -11.3% | 5.3%
Cc1ccc(S(=O)(=O)NNC(=O)c2ccc(O)cc2)cc1 | -11.5% | -11.7% | -2.3% | -2.1% | 2.3%
CCCNC(=O)c1ccc(CNc2c(N3CCC(C(=O)OCC)CC3)c(=O)c2=O)cc1 | ? | -4.7% | 4.47µM* | -3.9% | -10.9%[38.3 µM]
COc1ccc(Cl)cc1C(=O)Nc1nc2ccc(S(C)(=O)=O)cc2s1 | 0.7% | / | / | / | 12.6µM*
Cc1ccc(CNC(=O)C2CCC(CNc3c(N4CCOCC4)c(=O)c3=O)CC2)cc1 (stereo not drawn) | 2.0% | 4.4% | ? | -1.7% | 6.9%[38.3 µM]
CCOC(=O)C1(CC2CCCCO2)CCN(Cc2cn[nH]c2-c2cccc(F)c2)CC1 (stereo not drawn) | 0.9% | 10.6%[46 µM] | / | -3.9% | 2.7%
C(=N\Nc1nc(-c2ccccc2)cs1)/c1cccnc1 | -12.5% | -13.9% | -14.8% | -1.5% | 1.0%
NC(C(=O)O)c1cccc(O)c1 (stereo not drawn) | 20.5% | / | / | / | -2.1%
Cc1cccc(S(=O)(=O)Nc2nc3ccccc3nc2NCc2ccc3c(c2)OCO3)c1 | -2.4% | -11.7% | -14.7% | -0.8% | 4.1%
Cc1nc(C(=O)NC(C)C)nn1-c1cc(Cl)cc(Cl)c1 | 1.6% | 1.6%[46 µM] | / | -0.6% | 2.9%
O=C1NC(=S)S/C1=C\c1coc2ccccc2c1=O | 8.91µM* | / | / | -1.7% | -2.0%
CCOC(=O)CCSc1n[nH]c(=S)s1 | 1.78µM* | / | / | / | /
CC1=NN(c2ccc(Cl)cc2)C(=O)C1C(c1cccc(O)c1)c1c(C)[nH]n(-c2ccc(Cl)cc2)c1=O (stereo not drawn) | 3.98µM* | ? | 25.1µM* | -1.8% | 11.5%
O=C(Nc1ccc(F)cc1)C1CCN(c2nnnn2-c2ccccc2)CC1 | 14.1µM* | -6.3% | -7.7% | -0.4% | 5.8%[38.3 µM]
O=C(CSc1nnc(-c2ccco2)n1Cc1ccccc1)NCc1ccccc1 | -3.8% | -2.8% | -18.7% | 2.6% | 3.1%
Cc1c(Nc2ccc(C=O)cc2)c(=O)n(-c2ccccc2)n1C | -2.1% | / | / | -1.8% | 3.0%
Cc1ccc(-n2c(Cl)c(Cl)nc(Cl)c2=O)cc1 | 0.631µM* | ? | 2.51µM* | -1.6% | 16.8%
CC[n+]1c(/C=C/c2ccc(N(C)C)cc2)ccc2ccccc21 | ? | ? | -24.6% | 8.91µM* | 71.7%
COc1ccc(N2CSC3=C(C#N)C(c4cc(OC)ccc4OC)CC(=O)N3C2)c(OC)c1 (stereo not drawn) | 8.91µM* | -5.3% | 7.94µM* | -0.1% | 9.8%[38.3 µM]
COc1ccc(OC)c(CNC(=O)C2CCN(S(=O)(=O)N3CCCC3)CC2)c1 | ? | 3.1% | -8.9% | -5.0% | -5.6%[38.3 µM]
CC1=NN(c2ccc(C)c(C)c2)C(=O)/C1=C\C=C\c1ccc([N+](=O)[O-])o1 | 8.91µM* | / | / | -7.7% | 35.0%
Cc1ccc(Cn2nnc3c(=O)[nH]c(C4CCCN(S(=O)(=O)c5ccccc5)C4)nc32)cc1 (stereo not drawn) | -8.8% | 9.2% | -14.4% | -0.1% | -12.8%[38.3 µM]
CC1CN(C(=S)c2cccc([N+](=O)[O-])c2)CC(C)O1 (stereo not drawn) | 7.94µM* | / | / | 1.1% | 11.7%
CC(=O)Oc1cc(OC(C)=O)c2c(=O)cc(-c3ccc(OC(C)=O)c(OC(C)=O)c3)oc2c1 | -7.9% | / | -16.6% | -14.9% | 20.4%
CS(=O)(=O)N1CCC2(CCN(C(c3ccccc3)c3ccccc3)CC2)CC1 | 12.9% | / | -3.4% | 2.1% | 6.1%
Cc1ccc(C(C(=O)NC2CCCCC2)N(Cc2ccco2)C(=O)C2COc3ccccc3O2)o1 (stereo not drawn) | 12.0% | 1.7% | -11.6% | -8.0% | 42.2%[38.3 µM]
